{"source": "PubChem BioAssay AID624167", "about": "(Sanford-Burnham Center for Chemical Genomics, 2012)"}
{"test": "inhibition of PEG-3 promoter-driven reporter – cell-based, HeLa, luciferase, CREF/GAPDH counter-screen panel, dose response (AID 624167)", "settings": "CREF/GAPDH counter-screens; run 1, dose range 1, at 100 µM (top of the series)", "units": {"inhibition": "%"}}
{"smiles": "CCCC(=O)NC(c1ccc(Cl)cc1)c1ccc2cccnc2c1O", "note": "(stereo not drawn)", "inhibition": 70.4}
{"smiles": "O=C(N/N=C/c1cc([N+](=O)[O-])ccc1O)c1ccc(COc2ccc3c(c2)CCC3)o1", "inhibition": 27.1}
{"smiles": "Cc1ccc(OCC(=O)c2cc(C)n(-c3ccccc3)c2C)c([N+](=O)[O-])n1", "inhibition": 73}
{"smiles": "CN1OC[C@@H]2CN(S(=O)(=O)c3cccc(C(F)(F)F)c3)[C@H](c3ccc(-c4cc5ccccc5o4)cc3)C[C@@H]21", "inhibition": 70.1}
{"smiles": "CCCC(=O)NC(c1ccc(OC)cc1)c1ccc2cccnc2c1O", "note": "(stereo not drawn)", "inhibition": 67.4}
{"smiles": "CN(C(=O)COC(=O)/C=C/c1cccc([N+](=O)[O-])c1)C1CCS(=O)(=O)C1", "note": "(stereo not drawn)", "inhibition": 26}
{"smiles": "Cc1oc(-c2ccc3c(c2)OCCO3)cc1C(=O)O", "inhibition": 98.6}
{"smiles": "CN1C/C(=C/c2ccccc2[N+](=O)[O-])C(=O)/C(=C\\c2ccccc2[N+](=O)[O-])C1", "inhibition": 50.1}
{"smiles": "NS(=O)(=O)c1ccc(CCNc2nn3c(-c4ccc(F)c(Cl)c4)cnc3s2)cc1", "inhibition": 73.4}
{"smiles": "CCc1ccc(/C=C2\\SC(=S)N(CCCC(=O)NC3=NCCS3)C2=O)cc1", "inhibition": 79.8}
{"smiles": "O=C(CCSc1nc2ccccc2s1)N/N=C/c1c(O)ccc2ccccc12", "inhibition": -10.4}
{"smiles": "COC1CC(C)C(OC)c2cc(O)cc(c2O)NC(=O)C(C)=CC=CC(C)C(OC(N)=O)C(C)=CC(C)C1OC", "note": "(stereo not drawn)", "inhibition": 87.1}
{"smiles": "COc1ccc(Nc2ncnc3ccc(Br)cc23)c(OC)c1", "inhibition": 90.8}
{"smiles": "COC(=O)C1C=CC(OC2OC(COC(C)=O)C(OC(C)=O)C(OC(C)=O)C2OC(C)=O)n2c(=O)n(-c3ccccc3)c(=O)n21", "note": "(stereo not drawn)", "inhibition": 94.9}
{"smiles": "CN1CCC2(CC1)N=C(c1ccc(F)cc1)C(=S)N2C(=O)c1ccc(C(C)(C)C)cc1", "inhibition": 93.1}
{"smiles": "O=C(NNC(=O)c1cccnc1SCc1cccc([N+](=O)[O-])c1)c1ccccn1", "inhibition": 6.38}
{"smiles": "Cc1ccc(C)c(S(=O)(=O)N2CCN(c3ncnc4sccc34)CC2)c1", "inhibition": 62.6}
{"smiles": "CCc1ccc(/C=C2\\SC(=S)N(CCCC(=O)Nc3ccccn3)C2=O)cc1", "inhibition": 78.8}
{"smiles": "C=CCn1c(C)cc(C(=O)COc2ccc(C)nc2[N+](=O)[O-])c1C", "inhibition": 51.5}
{"smiles": "COc1ccc2c(c1)c(=Cc1ccc(N(C)C)cc1)c1cc(-c3ccccc3)[n+](C)n12", "inhibition": 99.5}
{"smiles": "O=C(Nc1ccc(Cc2ccncc2)cc1)c1ccc([N+](=O)[O-])o1", "inhibition": 88.7}
{"smiles": "COc1ccc(/C=C2/CCCC(CN(C)C)C2=O)cc1", "note": "(stereo not drawn)", "inhibition": 80}
{"smiles": "COc1ccc(NC(=O)c2cc(-c3ccccn3)nc3ccccc23)cc1S(=O)(=O)N(C)C", "inhibition": 48.4}
{"smiles": "Cc1ccc(NC(=S)NC(=O)c2ccc(F)cc2)cc1S(=O)(=O)Nc1ccccc1Cl", "inhibition": 70.9}
{"smiles": "Cc1ccccc1CNC(=O)C1CCCN(c2nnc(C)c3c(C)n(-c4ccccc4)nc23)C1", "note": "(stereo not drawn)", "inhibition": 97.3}
{"smiles": "CCC(=O)NC(c1ccc(C)cc1)c1ccc2cccnc2c1O", "note": "(stereo not drawn)", "inhibition": 36.2}
{"smiles": "C/C(=N\\NC(=O)c1c(C)nc2ccccn12)c1ccc(O)cc1O", "inhibition": 3.34}
{"smiles": "COc1cc(OC)c2cc(C(=O)N/N=C/c3ccccc3O)[nH]c2c1", "inhibition": 79.9}
{"smiles": "CCCCCCN1C=C/C(=C\\C=C(C#N)C#N)c2ccccc21", "inhibition": 50.3}
{"smiles": "CCN(CC)S(=O)(=O)c1cccc(C(=O)N/N=C(\\C)c2ccc(O)cc2O)c1", "inhibition": -75.3}
{"smiles": "Cc1ccc(C(C[N+](=O)[O-])Sc2ccc(N)cc2)cc1", "note": "(stereo not drawn)", "inhibition": 98.3}
{"smiles": "CCC(C)Cn1c(O)cc2nn(-c3nc4ccccc4s3)c(=O)c-2c1C", "note": "(stereo not drawn)", "inhibition": 99.6}
{"smiles": "Nc1nonc1-n1nnc(C(=O)N/N=C/c2cc(Br)ccc2O)c1CNc1ccccc1", "inhibition": 70.2}
